Data as given in PubChem BioAssay.
The source made the active and inactive calls. Unless noted, no stated cut-off is given here; in the data, active means nuclear beta-catenin stimulation mostly above about 4.2% (no sharp cut-off); inactive means mostly below about 10%. Positions of bridges follow the written chain, without caps; N, C: chain ends. Non-standard residues stand in square brackets, D forms with d. Residues, ends and D or L forms follow the SMILES beside them. hArg = N=C(N)NCCCC[C@H](N)C(=O)O; Mpa = O=C(O)CCS

Tests used:
[1] = stimulators of nuclear beta-catenin in C2C12, primary screen, imaging, WNT3A-conditioned medium, mouse C2C12, NPC library (AID 1117326); settings: stronger effect = higher value; further: reference of the scale not given here
[2] = stimulators of insulin release from INS-1E, primary screen, cell-based, 5 mM glucose, NPC library (AID 1117329;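 active means compound raises insulin release from rat beta cells at 5 mM glucose, no numeric limit stated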; further: reference of the scale not given here); settings: rat INS-1E insulin secretion, at 10 µM, stronger effect = higher value
[3] = growth inhibition of GSK3B-pretreated HCT116 cells – cell-based, CellTiter-Glo, 0.2 to 20 µM (AID 1117336;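 active means compounds lowering colon cancer cell viability after pretreatment blocking the GSK3B kinase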); settings: HCT116 viability after GSK3B inhibitor, at 20 µM, stronger effect = higher value
[4] = inhibition of endothelial tube formation, primary screen, imaging, VEGF stimulated, CD31 staining, tube area, NPC library (AID 1117340;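 active means compound that reduces growth-factor-driven endothelial tube area in a mixed cell culture, no cutoff stated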); settings: VEGF-stimulated ADSC/ECFC co-culture, at 10 µM, stronger effect = higher value
[5] = glucagon-like peptide 1 release enhancers, primary assay, NCI-H716 cell line, NPC library (AID 1117341;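 active means compound raises GLP1 secretion from the human gut endocrine cells, with no numeric limit stated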; further: reference of the scale not given here); settings: NCI-H716 cells, at 10 µM, stronger effect = higher value
[6] = HCT116 colon cancer cell growth inhibition, primary screen, CellTiter-Glo luminescence, NPC library (AID 1117342;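 active means compounds that lower survival of HCT116 colon cancer cells in the luminescence readout, no numeric limit stated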); settings: at 20 µM (top of the series)
[7] = CellTiter-Glo luminescent readout of SW480 viability loss, NPC library primary (AID 1117343;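 active means compounds that lower viability of the colon cancer cells in the luminescence readout, with no numeric limit stated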); settings: CellTiter-Glo luminescence; at 20 µM (top of the series)
[8] = decreased DLD-1 cellular survival, CellTiter-Glo luminescent readout, NPC compound collection, primary HTS (AID 1117346;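 active means compounds that lower survival of DLD-1 colon cancer cells in the luminescence readout, no cutoff given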); settings: DLD-1 viability, CellTiter-Glo luminescence; at 20 µM (top of the series)

CC(C(O)c1ccccc1)N(C)CCOC(c1ccccc1)c1ccccc1 (centres undefined)
inactive: nuclear beta-catenin stimulation ([1]; at 10 µM) 4.3% | insulin secretion stimulation [2] 2.45% | tube area decrease [4] 14.1% | GLP1 secretion stimulation [5] 7.4%
2.3%: nuclear beta-catenin stimulation ([1]; stimulation, at 2 µM)
active: viability decrease [3] 77.3% | inhibition of viability [6] 86.9% | viability decrease (inhibition) [7] 133% | viability decrease (inhibition) [8] 81.5%

NC(=O)[C@@H]1CSSCCC(=O)N[C@@H](CCCCN=C(N)N)C(=O)NCC(=O)N[C@@H](CC(=O)O)C(=O)N[C@@H](Cc2c[nH]c3ccccc23)C(=O)N2CCC[C@H]2C(=O)N1 ([Mpa][hArg]GDWPC-NH2; disulfide 1-7)
5.8%: nuclear beta-catenin stimulation ([1]; stimulation, at 2 µM)
inactive: nuclear beta-catenin stimulation ([1]; at 10 µM) 3.6% | insulin secretion stimulation [2] 3.95% | viability decrease [3] 19.6% | GLP1 secretion stimulation [5] -2.7% | inhibition of viability [6] 9.3% | viability decrease (inhibition) [7] 0.7% | viability decrease (inhibition) [8] 0.2%
active: tube area decrease [4] 79.4%

Cc1cc(CC(=O)O)c(C)n1-c1ccc(Cl)cc1
inactive: nuclear beta-catenin stimulation ([1]; at 10 µM) -0.5% | insulin secretion stimulation [2] 2.3% | viability decrease [3] -14.4% | tube area decrease [4] 1.3% | GLP1 secretion stimulation [5] -0.2% | inhibition of viability [6] 7.9% | viability decrease (inhibition) [7] 11.7% | viability decrease (inhibition) [8] -14.3%
-0.4%: nuclear beta-catenin stimulation ([1]; stimulation, at 2 µM)

CC(=O)O[C@H]1CC[C@@]2(C)C(=CC[C@@H]3[C@@H]2CC[C@]2(C)C(C(C)=O)=CC[C@@H]32)C1
0.6%: nuclear beta-catenin stimulation ([1]; stimulation, at 2 µM)
inactive: nuclear beta-catenin stimulation ([1]; at 10 µM) 3.7% | insulin secretion stimulation [2] 0.2% | viability decrease [3] 48% | tube area decrease [4] 9.9% | GLP1 secretion stimulation [5] -2% | inhibition of viability [6] 25.8% | viability decrease (inhibition) [8] 14.9%
active: viability decrease (inhibition) [7] 60.1%

CC1(S(=O)(=O)O)CC(=O)c2ccccc2C1=O (centres undefined)
active: viability decrease [3] 98.8% | tube area decrease [4] 54.7% | inhibition of viability [6] 99.2% | viability decrease (inhibition) [7] 102% | viability decrease (inhibition) [8] 102%
inactive: nuclear beta-catenin stimulation ([1]; at 10 µM) 30.3% | insulin secretion stimulation [2] -0.7% | GLP1 secretion stimulation [5] 1.2%
-0.2%: nuclear beta-catenin stimulation ([1]; stimulation, at 2 µM)

COc1ccc2cc(Br)ccc2c1
inactive: nuclear beta-catenin stimulation ([1]; at 10 µM) -0.6% | insulin secretion stimulation [2] 0.9% | viability decrease [3] -1.1% | tube area decrease [4] 3.3% | GLP1 secretion stimulation [5] -5% | inhibition of viability [6] -2.2% | viability decrease (inhibition) [7] -5.1% | viability decrease (inhibition) [8] -6%
-0.3%: nuclear beta-catenin stimulation ([1]; stimulation, at 2 µM)

Nc1ccc(C(=O)Nc2ccccc2N)cc1
active: viability decrease [3] 39.9% | inhibition of viability [6] 72.5% | viability decrease (inhibition) [7] 64.9%
1.9%: nuclear beta-catenin stimulation ([1]; stimulation, at 2 µM)
inactive: nuclear beta-catenin stimulation ([1]; at 10 µM) 10.2% | insulin secretion stimulation [2] -0.6% | tube area decrease [4] 8.5% | GLP1 secretion stimulation [5] 1.1% | viability decrease (inhibition) [8] 29.3%

C[C@H]1C[C@H](O)c2ccsc2S1(=O)=O
active: inhibition of viability [6] 4.1%
2.7%: nuclear beta-catenin stimulation ([1]; stimulation, at 2 µM)
inactive: nuclear beta-catenin stimulation ([1]; at 10 µM) 0.6% | insulin secretion stimulation [2] -0.8% | viability decrease [3] -1.3% | tube area decrease [4] 1.2% | GLP1 secretion stimulation [5] 1% | viability decrease (inhibition) [7] -6.2% | viability decrease (inhibition) [8] -4%

COCCc1ccc(OCC2CO2)cc1 (centres undefined)
inactive: nuclear beta-catenin stimulation ([1]; at 10 µM) 0.9% | insulin secretion stimulation [2] 0.8% | viability decrease [3] -8% | tube area decrease [4] -12.7% | GLP1 secretion stimulation [5] 0.8% | inhibition of viability [6] -0.6% | viability decrease (inhibition) [7] 14.3% | viability decrease (inhibition) [8] 3.3%
0.3%: nuclear beta-catenin stimulation ([1]; stimulation, at 2 µM)

COC(=O)c1cc(Cl)c(NC(C)=O)cc1OC
inactive: nuclear beta-catenin stimulation ([1]; at 10 µM) 1.9% | insulin secretion stimulation [2] 0.95% | viability decrease [3] -12.1% | tube area decrease [4] -7.7% | GLP1 secretion stimulation [5] 1.2% | inhibition of viability [6] -1.4% | viability decrease (inhibition) [7] -23.1% | viability decrease (inhibition) [8] -11.9%
0.7%: nuclear beta-catenin stimulation ([1]; stimulation, at 2 µM)

Cc1ccc2c(n1)Oc1ccc(C(C)C(=O)OCC(=O)N(C)C)cc1C2 (centres undefined)
-2.8%: nuclear beta-catenin stimulation ([1]; stimulation, at 2 µM)
inactive: nuclear beta-catenin stimulation ([1]; at 10 µM) 0.6% | insulin secretion stimulation [2] 1.8% | viability decrease [3] 28.6% | tube area decrease [4] -10% | GLP1 secretion stimulation [5] 3.6% | inhibition of viability [6] 20.4% | viability decrease (inhibition) [7] -3.8% | viability decrease (inhibition) [8] -1.1%

O=[N+]([O-])c1ccc(/C=N\O)o1
0.4%: nuclear beta-catenin stimulation ([1]; stimulation, at 2 µM)
inactive: nuclear beta-catenin stimulation ([1]; at 10 µM) 2% | insulin secretion stimulation [2] -3.1% | viability decrease [3] 35.1% | tube area decrease [4] -16.1% | GLP1 secretion stimulation [5] 4% | inhibition of viability [6] 8.8% | viability decrease (inhibition) [8] 4.47%
active: viability decrease (inhibition) [7] 53.4%

CCCCC(=O)O[C@H]1CC[C@H]2[C@@H]3CCc4cc(O)ccc4[C@@H]3CC[C@]12C
-0.3%: nuclear beta-catenin stimulation ([1]; stimulation, at 2 µM)
active: viability decrease [3] 99.1% | tube area decrease [4] 108% | inhibition of viability [6] 91.3% | viability decrease (inhibition) [7] 103% | viability decrease (inhibition) [8] 74.4%
inactive: nuclear beta-catenin stimulation ([1]; at 10 µM) -0.4% | insulin secretion stimulation [2] 1.2% | GLP1 secretion stimulation [5] -4.2%

OC[C@H]1O[C@@H]2O[C@H]3[C@H](O)[C@@H](O)[C@@H](O[C@H]4[C@H](O)[C@@H](O)[C@@H](O[C@H]5[C@H](O)[C@@H](O)[C@@H](O[C@H]6[C@H](O)[C@@H](O)[C@@H](O[C@H]7[C@H](O)[C@@H](O)[C@@H](O[C@H]8[C@H](O)[C@@H](O)[C@@H](O[C@H]1[C@H](O)[C@H]2O)O[C@@H]8CO)O[C@@H]7CO)O[C@@H]6CO)O[C@@H]5CO)O[C@@H]4CO)O[C@@H]3CO
0.5%: nuclear beta-catenin stimulation ([1]; stimulation, at 2 µM)
inactive: nuclear beta-catenin stimulation ([1]; at 10 µM) 0.1% | insulin secretion stimulation [2] 1.1% | viability decrease [3] -5.9% | tube area decrease [4] 2.3% | GLP1 secretion stimulation [5] -1.9% | inhibition of viability [6] 1.17% | viability decrease (inhibition) [7] 21% | viability decrease (inhibition) [8] -3.7%

CC(C)[C@H](N)C(=O)O
active: viability decrease (inhibition) [7] 11.9%
1.3%: nuclear beta-catenin stimulation ([1]; stimulation, at 2 µM)
inactive: nuclear beta-catenin stimulation ([1]; at 10 µM) -0.1% | insulin secretion stimulation [2] 0.4% | viability decrease [3] -2.3% | tube area decrease [4] -14.8% | GLP1 secretion stimulation [5] -4.1% | inhibition of viability [6] 1.3% | viability decrease (inhibition) [8] 14.8%

CCc1nnc(NS(=O)(=O)c2ccc(N)cc2)s1
inactive: nuclear beta-catenin stimulation ([1]; at 10 µM) -0.1% | insulin secretion stimulation [2] -0.8% | viability decrease [3] 5.1% | tube area decrease [4] -5.1% | GLP1 secretion stimulation [5] -0.1% | inhibition of viability [6] -13.8% | viability decrease (inhibition) [7] 4.4% | viability decrease (inhibition) [8] -18.9%
2%: nuclear beta-catenin stimulation ([1]; stimulation, at 2 µM)
